This passage reports Potency results from PubChem BioAssay (Tox21).

Inconclusive results are not listed. Entries that show only a call come without a potency. Activity calls are given as the source filed them. The call rests on the fitted dose curve; in most records, active means well fitted cell-killing curve with a large enough effect in the repeat runs; inconclusive means weak or mixed curves, or effect the other way; inactive means flat fitted curve, though single readings scatter.

The nature of experiment [1]: cAMP Responsive Elements (CRE) small molecule antagonists, cell-based qHTS assay: qHTS cell viability counter screen (AID 2060913). Further: nearly all actives have a fitted effect of over 40% in size. In short, it runs like this: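 Steps: cells plated and held 18 hrs at 37 C/5% CO2; compounds and NKH477 (0.25 uM final) added; 3 hrs incubation; reporter substrate read; CellTiter-Glo added to measure cytotoxicity by luminescence.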
A general note: Quantitative high-throughput screening tests each substance at several concentrations.

The nature of experiment [2]: cAMP Responsive Elements (CRE) small molecule agonists, cell-based qHTS assay: qHTS cell viability counter screen (AID 2060914). Further: nearly all actives have a fitted effect of over 50% in size. The procedure, abridged:
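In the same wells as the reporter read, viability of CRE-bla HEK 293T cells was quantified by CellTiter-Glo luminescence after a 3 h compound exposure.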

Consider `CCCCCCCCCCCCCC(=O)O`, for which the Potency entry in experiment [1] and in experiment [2] was “inactive” each time.

On to `NC(CO)(CO)CO`, for which the Potency entry in experiment [1] and in experiment [2] was “inactive” each time.

On to `N#CCc1cccc(C(F)(F)F)c1`, for which the Potency entry in experiment [1] and in experiment [2] was “inactive” in each case.

In the case of `O=C(O)CCCl`, the Potency result in experiment [1] and in experiment [2] was “inactive” in each case.

For the compound `CC(O)C(=O)O` (stereo unspecified), the Potency result in experiment [1] and in experiment [2] was “inactive” each time.

As for `COCCCOCCCOC`, the Potency result in experiment [1] and in experiment [2] was “inactive” in each case.

In the case of `CC(C)(C)c1cccc(C(C)(C)C)c1O`, the Potency result in experiment [1] and in experiment [2] was “inactive” throughout.

As to `CC(C)(C)C1CCC(O)CC1` (stereo unspecified), the Potency result in experiment [1] and in experiment [2] was “inactive” throughout.
